Screens: PubChem, National Center for Advancing Translational Sciences (NCATS)
Sampled rows, rich in hits. Any-hit rate of the full collection: about 7.5%.
ELG1 repair inh = blocks ELG1-dependent DNA repair in HEK293T cells | HEK293T ELG1-luciferase reporter, luminescence, 16 h; DNA damage induced by 5-fluorouridine | Potency, µM (top dose mostly 46.1 µM), for the others: top-dose activity change, negative = inhibition, hits mostly inhibitors | hit rate 2.3% among 330,000 | AID 504467; note: potency is the fitted concentration of half-maximal effect; nearly all actives have a fitted effect of over 55% in size
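In this reporter screen, reduction of luminescence relative to DMSO vehicle indicated activity. Compounds and 5-fluorouridine were added together to 2,000 cells per well, incubated for 16 hr at 37 °C, then developed with ONE-Glo.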
TSHR antag = antagonists of human thyroid stimulating hormone receptor; P16473; TSHR-expressing cells, TSH-stimulated cAMP HTRF, 2 h; active compounds read low; activity change, negative = inhibition, % at 11.5 µM; hit rate 0.2% among 330,000; AID 504810;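 active = activity change below a set negative limit, meaning inhibition stronger than a set level, cut at about -70% in these data; inconclusive = activity change between two set negative limits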
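TSHR-expressing cells, 200/well, pre-treated with compound, then stimulated with EC80 TSH (4nM final) for 2 hours at 37 deg C. cAMP measured by competitive HTRF: anti-cAMP cryptate antibody in lysis buffer plus cAMP-d2, read after 30 minutes at room temperature.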
RORgamma inh = inhibitors of mouse ROR gamma transcriptional activity | P51450 | Drosophila S2 Gal4-RORgamma UAS-luciferase reporter, 20 h | Potency, µM (top dose mostly 53.6 µM), for the others: at the top dose activity change, negative = inhibition, usual class: inhibitors | hit rate 5.4% among 310,000; note: potency is the fitted concentration of half-maximal effect; nearly all actives have a fitted effect of over 60% in size
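ROR gamma transcriptional activity was tracked as Gal4-UAS luciferase output in stably transfected Drosophila Schneider cells, with compound added 1 hr before 700 uM copper sulfate induction and a 20 hr ambient-temperature incubation.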
Gal4-VP16 FLuc = counter-screen for ROR gamma inhibitors: Gal4-VP16 reporter; Drosophila S2 Gal4-VP16 UAS-luciferase, luminescence, 20 h; Potency, µM (series often up to 53.6 µM), for inactives: top-dose activity, negative = inhibition, usual class: inhibitors; hit rate 3.5% among 310,000;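 note: Gal4-VP16 expression switched on by copper sulfate through the metallothionein promoter; potency is the fitted concentration of half-maximal effect; nearly all actives have a fitted effect of over 50% in size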
B2AR arrestin = beta2AR (human) beta-arrestin recruitment activity; Potency, µM (highest dose often 46.1 µM), inactives show at the highest dose activation, hits mostly activators; P07550; beta-arrestin recruitment to beta2AR, cell-based reporter; hit rate 0.02% among 330,000;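 note: potency is the fitted concentration of half-maximal effect; 0% = DMSO controls and full agonism = EC100 isoproterenol or metaproterenol; nearly all actives have a fitted effect of over 65% in size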
Target sequence (P07550 whole entry, looked up): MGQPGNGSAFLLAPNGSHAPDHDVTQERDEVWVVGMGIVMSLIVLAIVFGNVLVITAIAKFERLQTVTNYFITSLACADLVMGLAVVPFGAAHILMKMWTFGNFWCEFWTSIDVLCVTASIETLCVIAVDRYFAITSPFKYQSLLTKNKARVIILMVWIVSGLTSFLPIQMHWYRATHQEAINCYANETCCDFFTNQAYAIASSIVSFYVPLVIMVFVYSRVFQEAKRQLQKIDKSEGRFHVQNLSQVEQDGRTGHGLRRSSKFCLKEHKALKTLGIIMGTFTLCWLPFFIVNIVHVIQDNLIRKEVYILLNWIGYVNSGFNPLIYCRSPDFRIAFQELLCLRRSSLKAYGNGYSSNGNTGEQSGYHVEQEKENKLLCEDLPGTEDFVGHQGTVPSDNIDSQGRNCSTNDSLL
* = called active by the depositor; ? = inconclusive; . = no result given; [ ] = remark or other dose. Unless noted, calls come from the whole dose curve; as a rule, active = well fitted curve in the direction sought with a large enough effect; inconclusive = small, poorly fitted or top-dose-only effect, or another doubt; inactive = no such curve, though single readings can be large; an effect the other way counts as inactive or inconclusive. Unless noted, % is set by controls: 0 for no effect and ±100 for the full control effect.

SMILES	ELG1 repair inh	TSHR antag	RORgamma inh	Gal4-VP16 FLuc	B2AR arrestin
Cn1c(COc2ccc(Cl)cc2)nnc1SCC(=O)NC1CCCC1	7.6%	-5.6	-8.4%	-3.5%	-0.2%
O=C1c2ccccc2NC(c2cnc3ccccc3n2)N1O (centres undefined)	?	-7.1	10µM*	?	0.4%
O=C(c1ccco1)N1CCN(C(=O)c2cc(-c3ccccn3)nc3ccc(Cl)cc23)CC1	10µM*	2.8	5.7%	-3.4%	-0.1%
CC(=O)c1ccc(OCC(O)CN2CCN(c3ccc(F)cc3)CC2)cc1 (centres undefined)	?	3.3	2.4%	3.1%	-1.1%
OC(C#Cc1ccccn1)c1cccs1 (centres undefined)	?	54.0	10µM*	4.47µM*	?
O=C(NC(=S)Nc1ccccc1Cl)C1CC1	?	-12.1	?	11.2µM*	?
Cc1ccc(/C=N/NC(=O)c2nnn(-c3nonc3N)c2C(C)C)s1	14.6%	1.0	2.24µM*	7.08µM*	-0.6%
CN(CCCC(=O)Nc1ccc(OC(F)F)cc1)S(=O)(=O)c1ccc(F)cc1	-0.7%	2.9	-0.2%	3.8%	-0.4%
CSc1cccc(NC(=S)N2CCCN(Cc3ccccc3F)C2)c1	-5.2%	6.7	?	-10.6%	0.0%
Cc1ccc(C2(COC(=O)C(C)C)CO2)c(OC(=O)C(C)C)c1 (centres undefined)	11.4%	-5.3	-7.3%	8.91µM*	13.2%
S=C(Nc1ccc(Nc2ccccc2)cc1)Nc1ccccn1	11.9%	-29.3	0.708µM*	2.51µM*	3.1%
O=C(Cn1nc(-c2ccccc2)ccc1=O)N1CCCCC1	9.4%	4.0	-6.9%	13.0%	0.2%
Cc1ccc(NC(=S)NN2CCOCC2)c(C)c1	12.9%	5.3	11.2µM*	?	-1.3%
Cc1cc2cc(CN(Cc3ccc4c(c3)OCO4)C(=O)c3cnccn3)c3nnnn3c2cc1C	16.4µM*	-10.0	17.3%	11.0%	-0.2%
O=C(NCC(=O)N(c1cccc(F)c1)C(C(=O)NC1CCCC1)c1ccncc1)c1cccs1 (centres undefined)	-10.4%	-6.9	-5.5%	6.4%	0.0%
CC(Oc1ccc(Br)cc1)C(=O)Nc1nc(-c2ccccn2)cs1 (centres undefined)	?	-13.0	2.51µM*	3.16µM*	?
CCCCn1c(=O)[nH]c2c(oc3ccccc32)c1=O	15.6%	-5.1	23.9%	-24.1%	0.4%
NC(=O)c1c(NC(=S)Nc2ccc(F)cc2)sc2c1CCCC2	7.1%	-4.0	10µM*	-87.1%	-1.2%
CC(=O)c1cccc(NC(=S)NCCC2=CCCCC2)c1	-4.1%	-26.4	7.08µM*	7.08µM*	-0.1%
CC(/C=N/NC(=O)c1nn(C)c(C)c1Br)=C\c1ccccc1	?	23.8	0.159µM*	?	-2.1%
COc1ccccc1OCCNC(=O)c1cccc(S(=O)(=O)N2CCN(C)CC2)c1	11.4%	9.6	-16.9%	-8.9%	0.0%
CSc1ccccc1C(=O)N1CCN(c2cccc(Cl)c2)CC1	20.6µM*	-11.4	4.4%	-2.8%	0.0%
O=C(O)c1ccc(S(=O)(=O)N[C@H](Cc2ccc(C(F)(F)F)cc2)C(=O)O)cc1	.	21.5	6.7%	4.1%	-0.5%
Cc1ccc(NC(=S)NCC2CCN(C(C)c3ccccc3)C2)cc1C (centres undefined)	?	-3.0	8.91µM*	?	-0.1%
C=C1C(=O)O[C@@H]2[C@H]3O[C@]3(C)CCC=C(C)CC[C@@H]12	.	-19.3	7.08µM*	?	.
SMILES	ELG1 repair inh	TSHR antag	RORgamma inh	Gal4-VP16 FLuc	B2AR arrestin
CC(C)[C@@H](CC(=O)N[C@@H]1CCCC[C@H]1C(=O)N[C@H](CC(=O)N[C@@H](CCC(=O)O)CC(=O)O)Cc1c[nH]c2ccccc12)NC(=O)C[C@H](Cc1c[nH]c2ccccc12)NC(=O)[C@@H]1CNCC[C@H]1N	.	.	-33.6%	-6.2%	.
CCC(Cc1ccccc1)n1c(=S)[nH]c2ccccc2c1=O (centres undefined)	-2.1%	-9.7	3.55µM*	?	-0.1%
CCCCC(CC)C(=O)Nc1ccc(C)c(O)c1 (centres undefined)	4.6%	-1.1	25.7%	3.9%	-0.4%
Cc1ccc2c(c1)c(CC(NC(=O)c1ccccc1Oc1ccccc1)C(=O)O)cn2C(=O)OCc1ccccc1 (centres undefined)	.	.	?	-0.7%	.
CCc1ccc(NC(=O)C2C3CCC(O3)C2C(=O)O)cc1 (centres undefined)	?	22.2	-2.6%	1.0%	-0.1%
O=C(NCc1ccc(Cl)cc1)c1cccc(S(=O)(=O)N2CCCC2)c1	?	-44.7	.	.	0.2%
Cc1onc(-c2ccccc2)c1C(=O)OCC(=O)N(CC(C)C)c1c(N)n(Cc2ccccc2)c(=O)[nH]c1=O	?	-7.8	.	.	0.3%
O=C(CS(=O)(=O)c1ccccc1)Nc1nnc(Cc2ccccc2)s1	-5.2%	-7.0	?	5.3%	0.4%
Cc1cc(C)c2c(c1)/C(=C/C(=O)c1ccc(Br)s1)C(=O)N2	?	16.0	17.7%	7.7%	0.1%
O=C(NC(=S)Nc1cccc(CO)c1)c1ccc(-c2ccccc2)cc1	9.9%	-16.4	1.58µM*	2.82µM*	7.1%
COc1ccc2nc(NC(=O)Nc3cccc4ccccc34)sc2c1	?	3.7	-15.5%	-18.2%	0.1%
S=C(NCCc1ccccc1)Nc1nccs1	1.6%	-2.5	.	.	0.2%
C[C@H](NC(=O)c1nc[nH]c1C(=O)N[C@H](C)c1ccccc1)C(=O)OCc1ccccc1	?	-6.0	-5.0%	3.2%	3.8%
CNC(=O)c1[nH]cnc1C(=O)Nc1ccccc1	?	-0.2	.	.	0.3%
CCn1cc(C(=O)NCCCN(CC(C)C)CC(C)C)c(=O)c2cc(S(=O)(=O)N(C)C3CCCCC3)ccc21	-11.0%	-7.7	-9.1%	1.6%	0.3%
CN(C)c1ccc(C(C(=O)NCc2ccccc2)N(Cc2ccco2)C(=O)c2snc(C(N)=O)c2N)cc1 (centres undefined)	?	-5.2	4.1%	7.9%	0.0%
CN(C)CCN1C(=O)c2ccccc2N(C)c2ccccc21	.	.	-15.8%[10 µM]	-15.2%	.
Cc1cc(C(F)(F)F)nn1Cc1n[nH]c(=S)n1-c1ccc(Cl)cc1	-3.1%	-1.6	?	?	0.0%
CC(=O)Nc1cccc(NC(=O)/C=C/c2ccc(S(=O)(=O)N3CCOCC3)cc2)c1	?	1.7	.	.	-0.1%
C=CC[C@@H](CC(=O)N(CCO)Cc1ccccc1)C(=O)NC[C@H](OC(=O)[C@@H](CC=C)Cc1ccc(F)cc1)c1ccccc1	5.8µM*	-33.2	.	.	-0.2%
CC(C)NC(=S)NN=C1c2ccccc2-c2ccccc21	3.0%	-8.4	7.94µM*	?	-0.1%
CN(c1ccccc1)S(=O)(=O)c1ccc(C(=O)Nc2ccncc2)cc1	?	5.6	.	.	0.1%
[O-]/C(=C(\C(=S)Nc1cccc2ccccc12)[n+]1cccc(CO)c1)c1ccc(Cl)s1	?	-4.2	-42.4%	7.1%	-0.1%
CCCCCCCCCCCCCCCCOCC(CO)OC (centres undefined)	.	.	21.3%	-16.0%	.
COc1ccc(Oc2ncc3nc(-c4ccc(OC)cc4)c(=O)n(Cc4cccs4)c3n2)cc1	.	.	-28.5%	-1.8%	.
Cc1noc(C)c1-c1cc(NCc2ccccc2)ncn1	.	.	-13.6%	8.0%	.
Cc1ccc(C2=[N+]([O-])C3(CCCCC/C3=N\NC(N)=S)N(O)C2(C)C)o1 (centres undefined)	5.3%	-9.8	1.58µM*	2.24µM*	-0.1%
C=CC[C@@H]1C=C[C@@H](O/N=C2/[C@H]3O[C@@H]3[C@@H](O)[C@H]3[C@H]2CCn2c(=O)n(-c4ccccc4)c(=O)n23)[C@@H](CO)O1	.	.	27.3%[10 µM]	-4.1%[10 µM]	.
C=CCn1c(CSc2nnc(-c3ccccc3)n2C)n[nH]c1=S	8.7%	22.6	20.1%	4.1%	0.9%
